PubChem BioAssay AID2551 (National Center for Advancing Translational Sciences (NCATS), 2010)
In all, about 310,000 compounds went through this assay and about 17,000 (5.5%) were called active. Roughly 11% stayed inconclusive and do not appear here. This excerpt belongs to a sample that is enriched for actives. Unmarked numbers belong to inactive results. The call rests on the fitted dose curve; in most records, active means well fitted inhibition curve with a large enough effect; inconclusive means small, poorly fitted or top-dose-only effect, or effect the other way; inactive means no such curve, though single readings can be large or run the other way.

Each compound was assayed against Nuclear receptor ROR-gamma (Mus musculus) (UniProt P51450) (assay: qHTS for inhibitors of ROR gamma transcriptional activity). Conditions: Drosophila S2 Gal4-RORgamma UAS-luciferase reporter, 20 h; series mostly up to 53.6 µM; activity change, negative = inhibition: at the top concentration.
Method in brief: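 Luminescence from a UAS-regulated Photinus luciferase reporter in stably transfected Drosophila Schneider cells is measured; decreased signal marks ROR gamma inhibition. Fusion expression is induced by 700 uM copper sulfate for 20 hr.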
Further: nearly all actives have a fitted effect of over 60% in size.
On the % scale 0 is the no-effect control and ±100 the full control effect; potency means the concentration at half of the fitted maximal effect.

Nuclear receptor ROR-gamma (Mus musculus), sequence (P51450 whole entry, looked up, the tested form may be a part): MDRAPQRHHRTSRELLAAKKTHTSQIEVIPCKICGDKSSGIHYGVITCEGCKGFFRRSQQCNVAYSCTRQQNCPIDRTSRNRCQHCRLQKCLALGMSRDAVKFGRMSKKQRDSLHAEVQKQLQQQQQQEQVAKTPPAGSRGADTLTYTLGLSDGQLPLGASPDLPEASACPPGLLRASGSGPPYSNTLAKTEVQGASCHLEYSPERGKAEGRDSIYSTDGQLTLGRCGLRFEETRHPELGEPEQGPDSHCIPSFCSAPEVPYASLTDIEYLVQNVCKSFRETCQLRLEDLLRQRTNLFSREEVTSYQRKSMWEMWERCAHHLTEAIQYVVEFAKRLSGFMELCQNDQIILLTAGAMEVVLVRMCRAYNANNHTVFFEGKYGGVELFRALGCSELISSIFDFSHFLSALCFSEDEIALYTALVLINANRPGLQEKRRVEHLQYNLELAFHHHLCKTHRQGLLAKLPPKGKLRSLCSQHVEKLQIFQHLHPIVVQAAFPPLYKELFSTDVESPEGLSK

SMILES	activity change, negative = inhibition	Potency
O=C(NC(=S)N1CCCCC1c1cccnc1)c1ccccc1 (centres undefined)		0.794 µM (active)
Cc1cc2oc(=O)cc(CN3CCN(Cc4ccccc4)CC3)c2cc1C	-20.7%	
CN(C)/N=C/c1cc(Cl)cc([N+](=O)[O-])c1O		11.2 µM (active)
CC(C)(C)C1CCC(=NNC(=O)c2ccc(Br)o2)CC1 (centres undefined)	-20.7%	
CCOc1ccc(C(=O)Nc2ccc(CN3CCOCC3)cc2)cc1Cl	9.74%	
CCOc1ccc(/C=N/NC(N)=S)cc1		5.01 µM (active)
CC1C(=O)C(C)C(c2ccc(O)cc2)NC1c1ccc(O)cc1 (centres undefined)	8.68%	
O=C(OCc1ccc(Br)cc1)c1cccc(-c2nnc(-c3ccccc3)o2)c1	-1.79%	
COc1ccc(-c2csc(-c3cccs3)n2)cc1OC	10.3%	
COC(=O)Cn1c(O)c(N=NC(=O)OC)c2ccccc21	7.4%	
COc1ccc(CNS(=O)(=O)c2ccc(-c3cnc(C4CC4)o3)cc2)cc1	20.5%	
CC1=C(C(N)=O)C(c2ccc3c(c2)OCO3)n2nc(-c3cccc(C)c3)nc2N1 (centres undefined)		5.62 µM (active)
COc1ccc(C(=O)NNS(=O)(=O)c2ccc(C)cc2)cc1	-13.6%	
CC(C)NC(=O)N1CCN(c2ccncc2S(=O)(=O)N2CCCCC2)CC1	8.85%	
COC(=O)[C@@H]1CC(O)CN1C(=O)C12CC3CC(CC(C3)C1)C2 (some centres undefined)	-2.86%	
O=c1ccc(-c2ccc(S(=O)(=O)Nc3ccccc3)o2)n[nH]1	-24.5%	
O=C(CSc1ccc(-c2ccccn2)nn1)Nc1ccccc1	-23.3%	
Cc1cccc(NC(=S)NC23CN4CN(CN(C4)C2)C3)c1	-15.1%	
Cc1cnc(CN(C)C(=O)CC2C(=O)NCCN2Cc2cccc(F)c2F)[nH]1 (centres undefined)	-20.8%	
O=C(NCCN1CCOC1=O)C1CCC(=O)N(CCc2ccc(Cl)cc2)C1 (centres undefined)	3.94%	
CCCc1cc(-c2n[nH]c(=S)n2CC)c2ccccc2n1		11.2 µM (active)
Cc1c(S(=O)(=O)N2CC(C)CC(C)C2)c(=O)n(C)c(=O)n1C (centres undefined)	-30.5%	
CS(=O)(=O)Nc1ccccc1N=C(c1ccccc1)c1ccccc1	-31.1% [at 1.91 µM]	
CCCNC(=O)c1cnc(-c2ccccc2)nc1-c1ccccc1	-6.75%	
CCc1ccc(Oc2coc3cc(O)ccc3c2=O)cc1	-36.1%	
O=C(Nc1ccc(N2CCCC2=O)cc1)c1cncc(Br)c1	-16.2%	

SMILES	activity change, negative = inhibition	Potency
CCC1CCCCN1C(=O)CSc1nc2c(c(=O)n1C)SC(C)C2 (centres undefined)	15.6%	
COc1cccc(N2C(=O)CN(Cc3ccccc3)C2=S)c1	-4.86%	
C=CCc1cccc(/C=N/NC(=O)COc2ccc(-n3cnnn3)cc2)c1O		8.91 µM (active)
Oc1c(C(c2ccccn2)N2CCOCC2)ccc2cccnc12 (centres undefined)		1.26 µM (active)
COc1cc(OC)c(NC(=O)c2ccc(Br)o2)cc1Cl	3.59%	
O=C(N/N=C/C=C/c1ccccc1)C1CC1(c1ccccc1)c1ccccc1 (centres undefined)		8.91 µM (active)
Cc1cccc(NC(=O)c2cccc(C(=O)Nc3cccc(C)c3C)n2)c1C	-10.9% [at 1.91 µM]	
COc1ccccc1N1CCN(/N=C/c2ccc(O)cc2O)CC1	-15.8% [at 1.91 µM]	
COCCN1C(=O)C(=O)/C(=C(/O)c2ccc(S(=O)(=O)N3CCOCC3)cc2)C1c1ccc(OC)c(OC)c1 (centres undefined)	1.24%	
CC(C)C(=O)Nc1cccc(NC(=S)NC(=O)C(c2ccccc2)c2ccccc2)c1		7.08 µM (active)
COc1ccc(CC(=O)Nc2ccc(C(=O)NC(C)(C)C)cc2)cc1	6.08%	
CCc1ccc(C(=O)NC(=S)Nc2ccccc2N2CCOCC2)cc1		3.55 µM (active)
CCc1nnc(NC(=O)c2nc3nccc(C)n3n2)s1	-5.51%	
Cc1cccc(-c2nnc(SCC(=O)O)n2Cc2ccccc2)c1	4.58%	
C=CCn1c(=S)sc2c(=O)[nH]c(C)nc21	6.04%	
CCCc1nnc(NC(=O)CCC(=O)N2CCN(S(=O)(=O)c3ccc(OC)cc3)CC2)s1	12.7%	
CC1(c2ccc(Cl)cc2)NC(=O)N(CC(=O)c2ccc3c(c2)OCO3)C1=O (centres undefined)	9.33%	
Cc1cc(C)c2c(Cn3ccnc3)cc(=O)oc2c1	2%	
COc1cc(C(=O)OC2CCOC2=O)c([N+](=O)[O-])cc1OC (centres undefined)	-3.43%	
CC(=O)N1N=C(c2ccncc2)OC1(Cc1ccccc1)Cc1ccccc1	-14.5%	
COc1ccc(CNC(=O)Cc2ccc(-c3ccccc3)cc2)cc1OC	42.9%	
COc1ccc(OCc2cc(C(=O)N3CCCC3)no2)c2ccccc12	-2.3%	
CC(=O)NCCC(=O)Nc1nc(-c2ccc3c(c2)OCCO3)cs1	9.31%	
COc1cc(CCC(=O)N2CCN(c3ccccc3Cl)CC2)cc(OC)c1OC	19%	
CCC(C)NC(=O)c1nn(C)c(=O)c2ccccc12 (centres undefined)	-28.6%	
COc1ccc(C2(O)C(=O)Nc3ccccc32)cc1 (centres undefined)	7.24%	

SMILES	activity change, negative = inhibition	Potency
O=C(Cc1ccccc1)N1N=C(c2ccncc2)CC1(O)C(F)(F)F (centres undefined)		7.08 µM (active)
COc1ccc(N(CC(=O)N2CCCCCC2)S(=O)(=O)c2ccccc2)cc1	2.49%	
Cc1ccc(N/C=C/C(=O)c2ccccc2)cc1C		0.282 µM (active)
O=C(Nc1ccn(Cc2ccccc2)n1)c1cccc(F)c1	-19.5%	
Cc1cc(C(=O)NCCCc2ccccc2)no1	17.6%	
Cc1ccc2[nH]c(=O)c(CN(C)S(=O)(=O)c3cccc4nonc34)cc2c1	7.54%	
Cc1nc(-c2ccccc2)sc1C(=O)/C=C/N(C)C	1.56%	
COc1cccc(Cn2cc(/C=N/NC(=O)c3cc(O)cc(O)c3)c3ccccc32)c1	-0.821%	
COCCn1c(SCC(=O)N2CCCCCC2)nc2c(c1=O)SCC2	4.84%	
Oc1ccccc1CN1CCN(C(c2ccccc2)c2ccccc2)CC1	20%	
Cc1nonc1NC(=O)c1oc2ccccc2c1C	-0.26%	
c1c2c(cc3sc(N4CCCCC4)nc13)OCCO2		0.794 µM (active)
CC(=O)c1cccc(NC(=S)N2CCCC2)c1	-4.06%	
N#Cc1ccc(CSc2ncccn2)cc1	-36.2% [at 1.91 µM]	
Cc1ccc(S(=O)(=O)CC(=O)NC(C)c2ccccc2)cc1 (centres undefined)	21%	
CCn1c(SCC(=O)NCC2CCCO2)nc2cc(S(=O)(=O)N3CCCCC3)ccc21 (centres undefined)	29.2%	
COc1ccccc1N(C)C(=O)c1cc(S(=O)(=O)N2CCc3ccccc32)cn1C	2.49%	
Cc1ccc2nc(-c3ccncc3)cc(C(=O)Nc3ccncc3)c2c1	-21.9%	
CC(O)CNCCOc1cccc(Oc2ccccc2)c1 (centres undefined)	-10.9%	
Cn1c(=O)c2c(nc(NCc3ccccc3)n2CC(N)=O)n(C)c1=O	13.7%	
Cc1ccc(-c2cc(C(=O)NN)n[nH]2)o1	-32.5%	
COc1ccc(S(=O)(=O)NCCCCOc2ccc(Cl)cc2)cc1	21.1%	
O=C(NC(=S)Nc1ccccc1N1CCCCC1)c1ccc(F)cc1		3.98 µM (active)
N#Cc1ccccc1S(=O)(=O)N1CCN(C(=O)c2cc(-c3ccccc3)nn2-c2ccccc2)CC1	-11.5%	
Fc1ccc(-c2ccc(CNCc3ccccn3)o2)cc1Cl		11.2 µM (active)
c1ccc2[nH]c(-c3nc4ccccc4[nH]3)nc2c1		10 µM (active)

SMILES	activity change, negative = inhibition	Potency
COc1ccc(Cl)cc1C(=O)NCC#N	-15%	
Cc1ccc2cc3cc(C(=O)N4CCCCCC4)oc3nc2c1		10 µM (active)
CCOc1cc(-c2noc(CCCC(=O)NC3CCCCC3)n2)ccc1OC	16.1%	
Cc1c(Cl)cccc1NC(=S)NCc1ccc2c(c1)OCO2		7.08 µM (active)
CCN(C(=O)CSc1nnc(-c2ccncc2)o1)c1ccccc1	-0.118%	
COc1ccc(OC)c(CCNC(=O)c2nn(C)c3c2CS(=O)(=O)c2ccccc2-3)c1	-1.03%	
COc1ccc(CN2CCN(Cc3ccc(OC)c(OC)c3OC)CC2)cc1	-0.466%	
C/C(CC(C)C)=N\Oc1nc(C)cc(C)n1		6.31 µM (active)
CCN(CC)S(=O)(=O)c1ccc(N2CCOCC2)c(NC(=O)C2CSC3(C)CCC(=O)N23)c1 (centres undefined)	-10.9%	
O=[N+]([O-])c1ccccc1/C=N/n1c(COc2ccccc2)n[nH]c1=S	-17.4%	
CCCCC(O)(CCCC)C(=O)NN(C(=O)CCl)c1ccccc1		12.6 µM (active)
COc1ccc(C(=O)CCC(=O)Nc2ccc(Cl)cc2)cc1	37%	
CCN(CC)S(=O)(=O)c1ccc(C(=O)N2CCN(C3=NS(=O)(=O)c4ccccc43)CC2)cc1	21.5%	
CCOc1ccc(N(CC(=O)NCCc2ccc(F)cc2)S(=O)(=O)c2ccccc2)cc1	14.9%	
CCOc1ccc(NC(=S)N2CCCCCC2)cc1		7.08 µM (active)
COc1cccc(CNC(=O)CCCC(=O)Nc2cccc([N+](=O)[O-])c2)c1	34.9%	
O=Cc1cn(Cc2ccccc2)nc1-c1cccnc1	31.5%	
C=CCn1c(SCc2ccccc2)nc2c1c(=O)[nH]c(=O)n2C	-5.57%	
Cc1ccc(CCNC(=O)c2ccc3nc4ccccc4c(=O)n3c2)cc1	2.06%	
CCOC(=O)CNc1nc(Cl)nc(Nc2ccccc2)n1	-7.07%	
CCOc1cc(C)ccc1OCc1nnc(SCC(=O)Nc2cccc(C(=O)O)c2)n1-c1ccccc1	-3.43%	
O=C(CSc1nc2ccccc2s1)Nc1ccc(C(=O)O)cc1	12.8%	
C/C(=N\c1nc2ccccc2n1C)c1cc(Cl)ccc1O	-4.15%	
COc1ccc(C(=O)NC(=S)N2CCCCC2c2cccnc2)cc1OC (centres undefined)		0.891 µM (active)
C=CCNc1nc(N)c([N+](=O)[O-])c(NC2CCCCC2)n1	17.4%	
O=C(O)C[C@@H]1NC(=O)[C@H](Cc2ccccc2)NC1=O	-1.37%	
